Experimental data reported in PubChem BioAssay AID1159580 (chemical genetic matrix, 2015).
Values joined by “and” are separate entries in the source; they are usually repeats but may differ in a detail not shown here. Equal values may be shown once. Hit rate of the full screen: of about 5,500 compounds, about 2,000 (36%) were called active. Roughly 18% stayed inconclusive and do not appear here. Cut-off read from the data, not from the text of the source: active = normalized growth mostly below about 0.91 (no sharp cut-off); inconclusive = no clear call, values can overlap the other calls; inactive = mostly above about 0.92. Some of the results follow.

Experiment: chemical genetic growth profiling, strain panel (AID 1159580);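 note: tested at 20 µM; growth read once vehicle control cultures reached saturation at 30 °C; 1 = growth at the plate median or of vehicle wells; lower values mean less growth of the strain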
Details: S. cerevisiae deletion strains, growth OD

Measured: normalized growth

O=C1C=CC(=C(c2ccc(O)cc2)c2ccc(O)cc2)C=C1
inactive: locus YAL013W, strain DEP1, hits give low values 0.985 | locus YAL021C, strain ccr4, hits give low values 1 | locus YAL026C, strain drs2, hits give low values 0.972 | locus YAL030W, strain snc1, hits give low values 1 | locus YBL061C, strain skt5, hits give low values 0.982 | locus YBR009C, strain hhf1, hits give low values 0.981 | locus YBR021W, strain FUR4, hits give low values 0.992 | locus YBR023C, strain chs3, hits give low values 0.968 | locus YBR171W, strain sec66, hits give low values 0.968 | locus YBR229C, strain ROT2, hits give low values 0.991 | locus YBR231C, strain swc5, hits give low values 0.987 | locus YBR279W, strain paf1, hits give low values 0.99 | locus YCL011C, strain gbp2, hits give low values 0.972 | locus YCL016C, strain dcc1, hits give low values 1.01 | locus YCL029C, strain bik1, hits give low values 0.99 | locus YCL069W, strain vba3, hits give low values 0.959 | locus YCR088W, strain abp1, hits give low values 0.975 | locus YDL005C, strain med2, hits give low values 0.977 | locus YDL035C, strain GPR1, hits give low values 1 | locus YDL040C, strain nat1, hits give low values 0.991 | locus YDL074C, strain BRE1, hits give low values 1.06 | locus YDL101C, strain DUN1, hits give low values 1 | locus YDL134C, strain PPH21, hits give low values 0.998 | locus YDL185W, strain tfp1, hits give low values 1 | locus YDL192W, strain arf1, hits give low values 0.982 | locus YDR001C, strain nth1, hits give low values 0.975 | locus YDR069C, strain doa4, hits give low values 0.952 | locus YDR101C, strain arx1, hits give low values 0.995 | locus YDR137W, strain rgp1, hits give low values 0.988 | locus YDR150W, strain NUM1, hits give low values 1.01 | locus YDR159W, strain sac3, hits give low values 0.972 | locus YDR162C, strain NBP2, hits give low values 1.01 | locus YDR195W, strain ref2 0.927 | locus YDR297W, strain sur2, hits give low values 0.987 | locus YDR318W, strain mcm21, hits give low values 0.982 | locus YDR334W, strain swr1, hits give low values 0.962 | locus YDR335W, strain msn5, hits give low values 0.968 | locus YDR388W, hits give low values 0.972 | locus YDR392W, strain spt3, hits give low values 0.986 | locus YDR502C, strain sam2, hits give low values 1 | locus YEL003W, strain gim4, hits give low values 0.974 | locus YEL037C, strain rad23, hits give low values 0.973 | locus YEL061C, strain CIN8 (second series), hits give low values 0.938 | locus YEL061C, strain CIN8, hits give low values 1.01 | locus YER015W, strain faa2, hits give low values 0.99 | locus YER016W, strain bim1, hits give low values 0.983 | locus YER110C, hits give low values 0.976 | locus YER111C, strain swi4, hits give low values 0.969 | locus YER155C, strain BEM2 (second series), hits give low values 1.01 | locus YER155C, strain BEM2, hits give low values 0.997 | locus YER167W, strain BCK2, hits give low values 0.993 | locus YFR010W, strain ubp6, hits give low values 0.945 | locus YGL078C, strain dbp3, hits give low values 0.994 | locus YGL086W, strain mad1, hits give low values 0.986 | locus YGL167C, strain pmr1, hits give low values 0.994 | locus YGL173C, strain kem1, hits give low values 0.98 | locus YGL227W, strain vid30, hits give low values 0.971 | locus YGL240W, strain doc1, hits give low values 0.983 | locus YGL248W, strain PDE1, hits give low values 0.991 | locus YGL253W, strain hxk2, hits give low values 0.967 | locus YGR078C, strain PAC10, hits give low values 1.03 | locus YGR135W, strain pre9, hits give low values 1 | locus YGR229C, strain SMI1, hits give low values 1.02 | locus YGR252W, strain gcn5, hits give low values 0.97 | locus YHR013C, strain ard1, hits give low values 0.985 | locus YHR027C, strain rpn1, hits give low values 1 | locus YHR030C, strain SLT2, hits give low values 0.994 and 1.04 | locus YHR079C, strain IRE1 (second series), hits give low values 0.989 | locus YHR079C, strain IRE1, hits give low values 1.05 | locus YHR094C, strain hxt1, hits give low values 0.989 | locus YHR129C, strain ARP1, hits give low values 0.994 | locus YHR142W, strain chs7, hits give low values 0.962 | locus YHR200W, strain rpn10, hits give low values 0.988 | locus YIL066C, strain RNR3, hits give low values 0.992 | locus YIL073C, strain SPO22, hits give low values 0.976 | locus YIL125W, strain kgd1, hits give low values 0.995 | locus YIR030C, strain dcg1, hits give low values 0.986 | locus YJL092W, strain hpr5, hits give low values 0.953 | locus YJL095W, strain BCK1 (second series), hits give low values 0.975 | locus YJL095W, strain BCK1, hits give low values 1.03 and 1.02 | locus YJL115W, strain asf1, hits give low values 0.966 | locus YJL129C, strain trk1, hits give low values 0.965 | locus YJL134W, strain LCB3, hits give low values 0.994 | locus YJL154C, strain vps35, hits give low values 0.98 | locus YJL164C, strain tpk1, hits give low values 1 | locus YJL166W, strain qcr8, hits give low values 0.984 | locus YJL168C, strain set2, hits give low values 0.98 | locus YJL187C, strain SWE1 (second series), hits give low values 0.998 | locus YJL187C, strain SWE1, hits give low values 0.993 | locus YJR043C, strain POL32, hits give low values 1.04 | locus YJR066W, strain TOR1, hits give low values 0.979
